Results reported in ChEMBL document CHEMBL1961873, “Compounds: GSK PKIS; Assays: Nanosyn kinase panel” (2012).

Each molecule was assayed against 5'-AMP-activated protein kinase catalytic subunit alpha-2 (Homo sapiens) (UniProt P54646). Conditions: at 1 µM.
Sequence of 5'-AMP-activated protein kinase catalytic subunit alpha-2 (Homo sapiens) (P54646 whole entry, looked up): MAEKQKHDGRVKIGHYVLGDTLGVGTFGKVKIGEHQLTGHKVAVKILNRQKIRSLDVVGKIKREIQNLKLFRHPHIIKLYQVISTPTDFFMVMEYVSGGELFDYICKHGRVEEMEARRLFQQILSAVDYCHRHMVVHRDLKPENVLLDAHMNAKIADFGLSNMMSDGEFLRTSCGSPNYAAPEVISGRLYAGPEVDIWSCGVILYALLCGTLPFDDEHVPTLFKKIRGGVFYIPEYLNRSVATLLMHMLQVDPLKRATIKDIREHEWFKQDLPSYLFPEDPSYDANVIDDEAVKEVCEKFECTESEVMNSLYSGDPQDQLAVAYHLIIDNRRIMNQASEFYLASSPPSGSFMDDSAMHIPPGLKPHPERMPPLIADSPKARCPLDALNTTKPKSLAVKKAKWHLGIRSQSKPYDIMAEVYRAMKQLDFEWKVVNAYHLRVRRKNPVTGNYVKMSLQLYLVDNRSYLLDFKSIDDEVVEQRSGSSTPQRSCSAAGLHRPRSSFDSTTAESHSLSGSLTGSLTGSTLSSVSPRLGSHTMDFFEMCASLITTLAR
For CCn1c(-c2nonc2N)nc2c(C#CC(C)(C)O)nc(O[C@@H](CN)c3ccccc3)cc21, the inhibition was 68.1%.
Nc1nonc1-c1nc2cnccc2n1C1CCCCC1 gave an inhibition of 3.46%.
CCn1c(-c2nonc2N)nc2c(C#CC(C)(C)O)ncc(OCC3CCNCC3)c21 gave an inhibition of 16.1%.
Molecule NC(=O)c1sc(-n2cnc3cc(C(F)(F)F)ccc32)cc1OCc1ccccc1Br has an inhibition of 4.05%.
With Cc1cc(-c2ccco2)cc(C)c1/C=C/c1cncc(-c2nn[nH]n2)c1 the inhibition was 2.58%.
Molecule NS(=O)(=O)c1ccc(-c2ccc3c(NC(=O)C4CC4)n[nH]c3c2)cc1 has an inhibition of 5.62%.
COc1cc(C=NNc2ncnc3c2cnn3Cc2ccccc2)ccc1O showed an inhibition of -3.45%.
Molecule COc1cc2c(cc1Nc1nc(Nc3ccsc3C(N)=O)c3cc[nH]c3n1)N(C(=O)CN(C)C)CCC2 has an inhibition of 2.09%.
COc1cccc(COc2cc(-n3cnc4ccccc43)sc2C(N)=O)c1 was tested, and the inhibition was 1.39%.
NS(=O)(=O)c1ccc(N/C=C2\C(=O)Nc3ccc4ncsc4c32)cc1 was tested, and the inhibition was 42.8%.
With COc1cccc(-n2ncc3c(N/N=C/c4ccncc4)ncnc32)c1 the inhibition was 7.87%.
CCn1c(-c2nonc2N)nc2c(C#CC(C)(C)O)ncc(OC[C@@H]3CCCN3)c21 showed an inhibition of 4.25%.
Work on Fc1ccc(-c2ncn(C3CCNCC3)c2-c2ccnc(Oc3ccccc3)n2)cc1 yielded an inhibition of -1.95%.
Work on CCn1c(-c2nonc2N)nc2c(C#CCN)ncc(OCCCN)c21 yielded an inhibition of 2.16%.

Each molecule was assayed against T1, NUAK family SNF1-like kinase 1 (Homo sapiens) (UniProt O60285). Conditions: at 0.1 µM.
T1 sequence (whole entry): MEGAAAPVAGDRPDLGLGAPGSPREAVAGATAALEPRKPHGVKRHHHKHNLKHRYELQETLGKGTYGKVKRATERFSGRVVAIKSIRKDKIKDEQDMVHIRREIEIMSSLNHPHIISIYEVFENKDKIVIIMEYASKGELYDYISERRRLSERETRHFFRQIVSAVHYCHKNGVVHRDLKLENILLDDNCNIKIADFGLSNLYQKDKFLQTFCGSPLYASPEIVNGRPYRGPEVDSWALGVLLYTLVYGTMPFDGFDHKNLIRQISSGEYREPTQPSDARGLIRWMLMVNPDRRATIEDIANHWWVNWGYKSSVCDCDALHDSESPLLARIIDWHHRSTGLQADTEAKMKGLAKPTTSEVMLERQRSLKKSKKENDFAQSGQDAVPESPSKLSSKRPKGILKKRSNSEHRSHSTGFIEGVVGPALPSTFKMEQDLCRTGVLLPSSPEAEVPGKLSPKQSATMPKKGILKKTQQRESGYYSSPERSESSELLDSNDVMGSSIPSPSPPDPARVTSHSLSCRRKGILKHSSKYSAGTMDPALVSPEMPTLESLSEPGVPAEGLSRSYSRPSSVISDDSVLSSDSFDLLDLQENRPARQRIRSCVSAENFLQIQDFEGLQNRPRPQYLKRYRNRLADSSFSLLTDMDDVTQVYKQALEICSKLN
CCn1c(-c2nonc2N)nc2c(C#CC(C)(C)O)nc(O[C@@H](CN)c3ccccc3)cc21 gave an inhibition of 24.4%.
In the case of Nc1nonc1-c1nc2cnccc2n1C1CCCCC1, the inhibition is reported as 0.83%.
CCn1c(-c2nonc2N)nc2c(C#CC(C)(C)O)ncc(OCC3CCNCC3)c21 gave an inhibition of 6.78%.
Molecule NC(=O)c1sc(-n2cnc3cc(C(F)(F)F)ccc32)cc1OCc1ccccc1Br has an inhibition of -0.04%.
Work on Cc1cc(-c2ccco2)cc(C)c1/C=C/c1cncc(-c2nn[nH]n2)c1 yielded an inhibition of -1.33%.
In the case of NS(=O)(=O)c1ccc(-c2ccc3c(NC(=O)C4CC4)n[nH]c3c2)cc1, the inhibition is reported as 3.06%.
For COc1cc(C=NNc2ncnc3c2cnn3Cc2ccccc2)ccc1O, the inhibition was 7.72%.
With COc1cc2c(cc1Nc1nc(Nc3ccsc3C(N)=O)c3cc[nH]c3n1)N(C(=O)CN(C)C)CCC2 the inhibition was 1.84%.
COc1cccc(COc2cc(-n3cnc4ccccc43)sc2C(N)=O)c1 was tested, and the inhibition was -2.73%.
NS(=O)(=O)c1ccc(N/C=C2\C(=O)Nc3ccc4ncsc4c32)cc1 was tested, and the inhibition was 59.2%.
COc1cccc(-n2ncc3c(N/N=C/c4ccncc4)ncnc32)c1 gave an inhibition of 16.1%.
For CCn1c(-c2nonc2N)nc2c(C#CC(C)(C)O)ncc(OC[C@@H]3CCCN3)c21, the inhibition was 6.58%.
Fc1ccc(-c2ncn(C3CCNCC3)c2-c2ccnc(Oc3ccccc3)n2)cc1 showed an inhibition of -1.26%.
In the case of CCn1c(-c2nonc2N)nc2c(C#CCN)ncc(OCCCN)c21, the inhibition is reported as 6.71%.
